Prostate diff: LNCaP prostate cell differentiation activation; 24,000 tested, 0.56% active; side scatter shift, % at 10 µM; flow cytometry side scatter, 4 d;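 active = side scatter shift above 30%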;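 note: androgen-responsive LNCaP prostate cancer cells in charcoal-stripped serum medium; percent of cells past a gate set so DMSO wells show 10% shift; higher shift means more granular cells and more differentiation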
Jurkat autofluor: compound fluoresces in Jurkat cells, VLA-4 screen interference | compound autofluorescence, flow cytometry; stronger effect = higher value; 1 = vehicle-only cell background | fluorescence ratio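 (tested at 10 µM compound in the well)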 | 24,000 tested, 0.61% active;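 active = fluorescence ratio above 2.44, which is 1 plus 3 SD of all ratios; inconclusive = signal too bright to measure linearly, ratio around 10 or more; inactive = fluorescence ratio below 2.44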;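 note: green fluorescence of cells measured with 488 nm excitation and 530 nm emission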
FPRL1 binder: binds the human formylpeptide receptor-like-1 FPRL1; P25090; FPRL1-expressing cells, fluorescent ligand binding inhibition, flow cytometry; inhibition, % (test concentration not listed); 24,000 tested, 0.3% active; AID 441;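 note: 0% = buffer alone and 100% = receptor blocker peptide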
VLA-4 agonist: allosterically activates the human VLA-4 integrin; AID 528; Jurkat cells, LDV-FITC binding, flow cytometry; activation, % at 10 µM (by protocol); 24,000 tested, under 10 active; P13612;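 active = fluorescent ligand binding to cells raised by more than 40% of the manganese-induced maximum; inconclusive = compound's own fluorescence above 85% of the ligand control signal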;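 note: 0% = ligand binding without compound and 100% = manganese-stimulated maximal binding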
FPR ligand: binds the human formylpeptide receptor FPR; inhibition, % (concentration not given with the values); P21462; AID 440; FPR-expressing cells, fluorescent ligand binding, flow cytometry; 24,000 tested, 0.74% active;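 note: 0% = buffer wells and 100% = receptor blocker peptide wells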
Target sequence (P21462 whole entry, looked up): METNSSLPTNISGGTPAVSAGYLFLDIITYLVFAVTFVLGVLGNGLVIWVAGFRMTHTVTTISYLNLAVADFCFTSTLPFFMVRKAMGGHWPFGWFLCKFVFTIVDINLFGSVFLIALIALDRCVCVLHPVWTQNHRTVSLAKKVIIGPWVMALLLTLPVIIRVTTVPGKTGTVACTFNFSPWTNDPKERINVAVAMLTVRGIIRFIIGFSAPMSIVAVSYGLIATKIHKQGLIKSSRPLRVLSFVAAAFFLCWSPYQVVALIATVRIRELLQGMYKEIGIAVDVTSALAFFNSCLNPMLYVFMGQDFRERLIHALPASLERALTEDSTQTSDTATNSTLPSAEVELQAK
VLA-4 antagonist: inhibition of LDV-FITC ligand binding to human VLA-4 integrin; P13612; Jurkat cells, LDV-FITC binding with Mn2+, flow cytometry; 100% = Mn2+-driven binding gain fully reversed; inhibition, % at 10 µM (by protocol); 24,000 tested, 0.2% active;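 active = inhibition above 50%; inconclusive = compound itself fluorescent, judged against control cell fluorescence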;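 note: 0% = Mn2+ stimulated cells lacking compound and 100% = ligand binding without Mn2+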
The depositor's hits bear a star; ? = inconclusive; nt = no result shown. Only some compounds are listed: those with a hit (about 1.9% of all), similar ones and a draw of the others. Cut-off read from the data, not from the text of the source, unless noted: active = inhibition above about 30%; inconclusive = no clear call, values can overlap the other calls; inactive = below that.

SMILES	Prostate diff	Jurkat autofluor	FPRL1 binder	VLA-4 agonist	FPR ligand	VLA-4 antagonist
CC(=O)Nc1cccc(C(=O)Oc2cccc(C)c2)c1O	5	1	-9	-2	1	61*
Cc1ccc2c(c1)c1c(n2CC(O)CNC(CO)(CO)CO)CCCC1 (configuration not stated)	30*	0.77	0	6	-4	-24
Cc1c(C)c2cc(Cl)c(O)c(CN3CCCCC3)c2oc1=O	15	1.1	50*	0	38*	-17
COCCCNC(=O)CS(=O)(=O)Cc1nc(-c2cccc(OC)c2)oc1C	5	0.94	0	7	10	11
CCOC(=O)C(CC)Sc1nc(-c2ccc(OC)cc2)nc2c1c(=O)n(C)c(=O)n2C (configuration not stated)	19	1.2	6	-6	-2	10
CCCCOc1ccc(CC(=O)NO)cc1	1	1	1	6	2	-20
COC(=O)Cn1c2c(c3cc(C)ccc31)CCCC2	9	1	2	-10	8	-29
O=S(=O)(Nc1ccc2c(c1)OCO2)c1ccc(Br)s1	4	1.1	-8	0	4	-12
COCCCN1C(=O)C(O)=C(C(=O)c2ccco2)C1c1ccc(Br)cc1 (configuration not stated)	8	1	-4	4	48*	-10
Cc1ccc2nsnc2c1S(=O)(=O)N(Cc1cc2cccc(C)c2[nH]c1=O)CC1CCCO1 (configuration not stated)	14	1.1	-8	-2	1	-13
CCOC(=O)CSc1nnc(CNC(=O)c2cc(OC)c(OC)c(OC)c2)n1C	7	0.99	-2	1	2	15
CC(C)OC(=O)c1cc(=O)[nH]c2ccccc12	9	1	-1	2	4	4
Cc1ccc(Cn2ccc(NC(=O)c3cc(-c4ccc(Br)cc4)on3)n2)cc1	35*	0.98	-6	8	-8	-3
Cc1cccc(-c2nsc(SCC(=O)N3CCCC3)n2)c1	24	1.1	-4	-9	-2	15
Cc1cc(NC(=O)CSc2nnc(Cn3c(=O)sc4ccccc43)n2-c2ccccc2C)no1	29	1	16	-2	36*	5
CS(=O)(=O)N(CC(=O)NCc1ccncc1)Cc1ccc(Cl)cc1	13	0.99	2	4	17	-3
CCCCC1(Cc2cccc([N+](=O)[O-])c2)C(=O)N(c2ccccc2)N(c2ccccc2)C1=O	nt	nt	nt	-5	nt	26
Cc1csc(OCc2ccc(C#N)cc2)n1	9	1	-1	-1	-4	4
Cc1[nH]n2c(=O)c3c(nc2c1-c1cccc2ccccc12)CCC3	nt	nt	28	nt	48*	nt
Cc1c(CCC#N)c(N2CCN(C3CCCCC3)CC2)n2c(nc3ccccc32)c1C#N	16	8.6*	-14	?	-19	?
N#CC1=C(N)SC(N)=C(C#N)C1CCc1ccccc1	10	2.9*	-8	?	-7	?
CC1CCN(CCCNC(=O)c2coc3nc4ccccc4nc23)CC1	6	2.4	-4	?	-2	?
COc1ccc(-c2coc3c(CN4CCCCC4)c(O)c(CN4CCCCC4)c(O)c3c2=O)cc1	36*	1.1	-2	-4	-6	37
CCOc1ccc(NC(=O)CN(C)CC(=O)NC2CCCc3ccccc32)cc1OCC (configuration not stated)	4	1	-7	-4	4	-12
CC(C)=CCCC(C)NC(=O)NC1CCCCC1 (configuration not stated)	8	0.96	-8	0	-8	-4
CN(C)c1ccc(/C=c2\sc3nc(-c4ccccc4)nn3c2=O)cc1	5	8.2*	nt	?	nt	?
C=CCOc1ccc(C2C(C(=O)c3ccco3)=C(O)C(=O)N2Cc2cccnc2)cc1 (configuration not stated)	15	0.97	25	4	25	-36
CCOc1ccc(C2C(C(=O)c3cccs3)=C(O)C(=O)N2CCCn2ccnc2)cc1 (configuration not stated)	nt	nt	8	nt	30*	nt
CN1CCN(CCCNC(=O)Nc2cccc3ccccc23)CC1	3	1.1	32*	-4	5	-8
